The values that follow come from PubChem BioAssay (NCI).

Molecules are shown by their SMILES. Compounds without any hit were thinned out: in the full panel of roughly 83,000, 20% have a hit.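 48-hour exposure, single concentration, 96-well plates; percent growth endpoint where 0 means no net growth. Active: below 10.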 Activity calls are given as the source filed them.

In the test the test system is IGROV1 ovarian. Briefly: NCI-60 one-dose screen, 48 h (100 = growth as untreated, 0 = no growth, -100 = all killed). The settings on record: 10 µM unless noted.
In the case of `COc1ccc(-c2cn[nH]c2-c2cc(OC)c3c(c2)OCO3)cc1`, the growth was -17.2% (active).
As to `CCCCCCCCCCCCNC(=S)N/N=C/c1ccc(Cl)c(Cl)c1`, the growth was 119% (inactive).
In the case of `Oc1ccc(Cl)cc1-c1cc(-c2ccc(Cl)cc2)n[nH]1` it was 34.5% (inactive); in that of `COc1cc(NC(=O)CSc2nc3ccc(C)cc3c(=O)n2-c2ccccc2)cc(OC)c1OC`, 89.6% (inactive); in that of `Clc1nc(-c2cccnc2)nc2sc3c(c12)CCCCCC3`, 107% (inactive).
On to `CCCCCCCCCCCCCCCCC(Br)C(=O)O` (stereo not given), for which the growth is 125% (inactive).
In the case of `CCN(Cc1ccccc1)c1ccc(SC#N)cc1` it was 103% (inactive).
On to `CCCCCC(=O)OCc1ccccc1`, for which the growth is 96.7% (inactive).
Regarding `COc1ccc(S(=O)(=O)N2CCN(c3cc4c(cc3F)c(=O)c(C(=O)O)cn4C3CC3)CC2)c(OC)c1`, the growth was 101% (inactive).
To `COc1cc2nc(N3CCC[C@@H](NC4=CC(=O)c5ccccc5C4=O)C3)nc(N)c2cc1OC` belongs -82.3% (active); to `COc1ccccc1CNCCCN1C(=O)c2ccc3c4c(ccc(c24)C1=O)C(=O)N(CCCNCCCCNCCCCN)C3=O`, -57.8% (active).
In the case of `Cc1cc(C)c(S(=O)(=O)N2CCN(c3cc4c(cc3F)c(=O)c(C(=O)O)cn4C3CC3)CC2)c(C)c1` it was 35.7% (inactive); in that of `COc1ccc(NC(=O)CSc2nc3ccccc3c(=O)n2-c2ccccc2C(F)(F)F)c(OC)c1OC`, 127% (inactive); in that of `CNC(C)=O`, 105% (inactive).
To `CCN(CC)P(=O)(N(CC)CC)N(CCCSC/C=C(\C)CC/C=C(\C)CCC=C(C)C)CCCN1CCN(C)CC1` belongs 110% (inactive).
